The values that follow come from PubChem BioAssay (NCATS).

Assay [1] can be described thus: qHTS for differential inhibitors of proliferation of Plasmodium falciparum line W2 (AID 1883).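 Further: potency means the concentration at half of the fitted maximal effect; parasites grown with compound for 72 h before lysis and staining.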 The conditions noted are these: Potency: Plasmodium falciparum W2 proliferation inhibition. (In general: qHTS replaces the single test concentration by a dilution series.)
Assay [2] is described as follows: qHTS Assay for Modulators of Human Peripheral Myelin Protein 22 (PMP22) Expression/Activity (AID 1967; active means well fitted curve in the direction sought with a large enough effect in the signal ratio; the % refers to the signal ratio;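 further: 0% = untreated cells and 100% end not stated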). The procedure, abridged:
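Quantitative HTS in a mouse Schwann cell line expressing dual click beetle luciferases: Pmp22 promoter (green) and control EF-alpha promoter (red). After 24h treatment, corrected green/red signal ratio gave %Activity relative to untreated cells.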

The target in assay [3] is RecQ-like DNA helicase BLM (Homo sapiens) (UniProt P54132). The assay is described as follows: qHTS Validation Assay for Inhibitors of Bloom's syndrome helicase (BLM) (AID 2364). Further: potency means the concentration at half of the fitted maximal effect. A digest of the protocol: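 BLM 50 nM in 25 mM Tris-HCl pH 8.0, 5 mM NaCl, 2 mM MgCl2, 1 mM DTT, 0.01% Tween-20, 2.5 ug/ml poly(dI-dC); 15 min cpd preinc, RT. Start: 200 nM forked DNA + 2 mM ATP (final). TAMRA read, 2 reads 2 h apart.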
RecQ-like DNA helicase BLM (Homo sapiens), sequence (P54132 whole entry, looked up): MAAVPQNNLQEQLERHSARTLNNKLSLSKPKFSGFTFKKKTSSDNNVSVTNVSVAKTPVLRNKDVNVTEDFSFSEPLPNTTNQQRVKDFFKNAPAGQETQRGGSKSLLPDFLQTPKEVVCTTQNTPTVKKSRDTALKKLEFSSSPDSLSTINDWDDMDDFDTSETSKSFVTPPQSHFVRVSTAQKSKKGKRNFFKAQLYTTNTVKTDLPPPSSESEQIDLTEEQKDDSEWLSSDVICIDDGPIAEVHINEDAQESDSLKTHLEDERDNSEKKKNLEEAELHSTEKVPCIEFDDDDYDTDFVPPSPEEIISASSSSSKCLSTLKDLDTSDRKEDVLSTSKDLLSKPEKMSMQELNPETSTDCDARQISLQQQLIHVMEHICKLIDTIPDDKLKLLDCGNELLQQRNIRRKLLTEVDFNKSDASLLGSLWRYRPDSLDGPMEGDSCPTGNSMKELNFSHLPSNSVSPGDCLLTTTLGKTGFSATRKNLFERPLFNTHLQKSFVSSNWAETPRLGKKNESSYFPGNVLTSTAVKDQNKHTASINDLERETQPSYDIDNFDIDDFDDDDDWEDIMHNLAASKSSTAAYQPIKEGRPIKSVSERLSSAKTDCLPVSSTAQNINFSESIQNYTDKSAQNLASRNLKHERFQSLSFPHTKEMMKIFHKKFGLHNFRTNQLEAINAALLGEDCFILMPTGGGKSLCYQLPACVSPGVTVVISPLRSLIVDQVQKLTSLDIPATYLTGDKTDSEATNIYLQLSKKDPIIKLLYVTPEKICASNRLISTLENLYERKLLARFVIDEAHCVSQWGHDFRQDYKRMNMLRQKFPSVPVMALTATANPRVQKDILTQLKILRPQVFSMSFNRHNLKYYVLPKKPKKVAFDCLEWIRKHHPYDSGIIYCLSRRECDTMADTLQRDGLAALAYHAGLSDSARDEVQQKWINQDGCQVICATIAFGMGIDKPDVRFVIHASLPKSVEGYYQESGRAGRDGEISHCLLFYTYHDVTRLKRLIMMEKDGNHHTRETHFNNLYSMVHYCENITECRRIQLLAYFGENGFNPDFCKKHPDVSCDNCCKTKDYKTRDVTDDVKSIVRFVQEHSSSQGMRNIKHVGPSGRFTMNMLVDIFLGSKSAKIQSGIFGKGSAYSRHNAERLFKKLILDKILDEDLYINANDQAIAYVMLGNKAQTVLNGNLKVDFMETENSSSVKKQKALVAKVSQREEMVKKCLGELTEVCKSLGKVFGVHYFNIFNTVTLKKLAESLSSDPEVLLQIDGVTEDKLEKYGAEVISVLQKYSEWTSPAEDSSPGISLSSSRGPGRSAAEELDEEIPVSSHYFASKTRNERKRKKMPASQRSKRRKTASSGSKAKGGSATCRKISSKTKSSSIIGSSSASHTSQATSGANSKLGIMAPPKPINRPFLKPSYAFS

Assay [4] can be described thus: Validation screen for small molecules that induce DNA re-replication in MCF 10A normal breast cells (AID 463097). Further: potency means the concentration at half of the fitted maximal effect; nearly all actives have a fitted effect of over 60% in size. The procedure, abridged:
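DNA re-replication was detected as a rise in nuclei with elevated Hoechst fluorescence after a 48 hr compound exposure of MCF 10A cells at 37 C.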

Assay [5] has as its target M-phase phosphoprotein 8 (Homo sapiens) (UniProt Q99549). The assay is described as follows: qHTS Validation Assay for Inhibitors for MPP8 Chromodomain Interactions with Methylated Histone Tails (AID 488949). Further: potency means the concentration at half of the fitted maximal effect; nearly all actives have a fitted effect of over 55% in size. A digest of the protocol:
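Disruption of the preformed MPP8–trimethyl-H3K9 peptide complex (both 50 nM, 30 min, RT) is measured after 30 min compound exposure, using AlphaScreen proximity beads; aurintricarboxylic acid titration serves as plate control.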

Assay [6] has as its target Transient receptor potential cation channel subfamily V member 1 (Homo sapiens) (UniProt Q8NER1). The assay is described as follows: HTS Assay for Compounds that Act as Enhancers of the Vanilloid Receptor 1 (AID 488979). Further: 0% is about no effect. A digest of the protocol:
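TRPV1-expressing cells loaded with Fluo-8 calcium dye; compounds added and calcium influx read kinetically for 3 min (agonist phase), then capsaicin at EC20 added and read 2 min more for enhancement. Fluorescence ex 480/em 520 nm.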

Assay [7] addresses Thyrotropin receptor (Homo sapiens) (UniProt P16473). The assay can be described thus: qHTS Assay for Antagonists of the Thyroid Stimulating Hormone Receptor (AID 488980). Further: series mostly up to about 58 µM; 0% is about no effect. The procedure, abridged: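 Cells expressing human TSHR (HEK293) are dispensed in HBSS/HEPES containing 70 uM RO 20-1724, compound is added, then TSH at EC80 (4 nM final). Antibody in lysis buffer follows, 30 minutes at room temperature before HTRF detection.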

In assay [8] the target is Thyrotropin-releasing hormone receptor (Homo sapiens) (UniProt P34981). The assay is described as follows: qHTS for Small Molecule Agonists and Allosteric Enhancers of Human TRH Receptor: Validation Screen for Agonists (AID 493127;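 active means calcium activation more than 3 SD above the typical response in the agonist read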;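 further: intracellular calcium rise by fluo-8 fluorescence before TRH EC20 addition; 0% is about no effect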). The conditions noted are these: TRH receptor agonist cell assay; at 2 µM; stronger effect = higher value. The procedure, abridged:
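Cells 2000/well, 10% FCS, 18 h 33.5C/5% CO2 → fluo-8 Ca dye, RT 30 min–1.5 h → FDSS baseline 10 × 1 s → compound added → 230 cycles (1 s/cycle) agonist mode. TRH controls.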

For assay [9], the target named is Galactokinase (Homo sapiens) (UniProt P51570). The assay can be described thus: qHTS Validation Assay for Inhibitors of Human Galactokinase (GALK) (AID 493189). Further: 0% is about no effect. A digest of the protocol: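 Compounds were pin-transferred into ATP buffer, then GALK-galactose mix was added (final 5 nM enzyme, 100 uM galactose, 35 uM ATP). After 1 h at room temperature, remaining ATP was measured luminescently.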
Galactokinase (Homo sapiens), sequence (P51570 whole entry, looked up): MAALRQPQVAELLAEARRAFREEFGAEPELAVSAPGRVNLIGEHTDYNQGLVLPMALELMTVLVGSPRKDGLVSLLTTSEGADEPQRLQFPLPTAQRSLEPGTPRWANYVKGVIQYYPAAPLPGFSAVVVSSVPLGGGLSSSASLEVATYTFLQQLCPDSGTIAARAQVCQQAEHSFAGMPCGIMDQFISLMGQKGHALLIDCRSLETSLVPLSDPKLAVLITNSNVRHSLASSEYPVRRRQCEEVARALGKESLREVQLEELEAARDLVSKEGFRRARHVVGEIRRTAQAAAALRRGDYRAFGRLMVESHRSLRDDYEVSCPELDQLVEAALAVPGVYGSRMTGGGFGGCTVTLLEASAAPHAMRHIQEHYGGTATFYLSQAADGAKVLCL

The nature of assay [10]: Validation screen for small molecules that induce DNA re-replication in SW480 colon adenocarcinoma cells (AID 504364). Further: 0% is about no effect. A digest of the protocol: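 250 cells/well; compound pinned in; 48 hr, 37 C, 5% CO2; Hoechst added, 40 min; nuclear fluorescence imaged, 405 ex / 500-530 em; re-replication scored as increase in high-intensity nuclei.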
The target of assay [11] is Voltage-gated inwardly rectifying potassium channel KCNH2 (Homo sapiens) (UniProt Q12809). The assay is described as follows: qHTS Assay for Small Molecule Inhibitors of the Human hERG Channel Activity (AID 588834).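 Further: top concentration of the series differs between compounds; on the % scale 0 is the no-effect control and ±100 the full control effect; lower thallium flux fluorescence means stronger hERG block; nearly all actives have a fitted effect of over 50% in size.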 The procedure, abridged: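 Measured: FluxOR fluorescence after thallium stimulation in U2OS cells transduced with hERG by baculovirus. Compounds pre-incubated around 10 min; medium Opti-MEM with 2% FCS. AC50 from Hill equation.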
Voltage-gated inwardly rectifying potassium channel KCNH2 (Homo sapiens), sequence (Q12809 whole entry, looked up): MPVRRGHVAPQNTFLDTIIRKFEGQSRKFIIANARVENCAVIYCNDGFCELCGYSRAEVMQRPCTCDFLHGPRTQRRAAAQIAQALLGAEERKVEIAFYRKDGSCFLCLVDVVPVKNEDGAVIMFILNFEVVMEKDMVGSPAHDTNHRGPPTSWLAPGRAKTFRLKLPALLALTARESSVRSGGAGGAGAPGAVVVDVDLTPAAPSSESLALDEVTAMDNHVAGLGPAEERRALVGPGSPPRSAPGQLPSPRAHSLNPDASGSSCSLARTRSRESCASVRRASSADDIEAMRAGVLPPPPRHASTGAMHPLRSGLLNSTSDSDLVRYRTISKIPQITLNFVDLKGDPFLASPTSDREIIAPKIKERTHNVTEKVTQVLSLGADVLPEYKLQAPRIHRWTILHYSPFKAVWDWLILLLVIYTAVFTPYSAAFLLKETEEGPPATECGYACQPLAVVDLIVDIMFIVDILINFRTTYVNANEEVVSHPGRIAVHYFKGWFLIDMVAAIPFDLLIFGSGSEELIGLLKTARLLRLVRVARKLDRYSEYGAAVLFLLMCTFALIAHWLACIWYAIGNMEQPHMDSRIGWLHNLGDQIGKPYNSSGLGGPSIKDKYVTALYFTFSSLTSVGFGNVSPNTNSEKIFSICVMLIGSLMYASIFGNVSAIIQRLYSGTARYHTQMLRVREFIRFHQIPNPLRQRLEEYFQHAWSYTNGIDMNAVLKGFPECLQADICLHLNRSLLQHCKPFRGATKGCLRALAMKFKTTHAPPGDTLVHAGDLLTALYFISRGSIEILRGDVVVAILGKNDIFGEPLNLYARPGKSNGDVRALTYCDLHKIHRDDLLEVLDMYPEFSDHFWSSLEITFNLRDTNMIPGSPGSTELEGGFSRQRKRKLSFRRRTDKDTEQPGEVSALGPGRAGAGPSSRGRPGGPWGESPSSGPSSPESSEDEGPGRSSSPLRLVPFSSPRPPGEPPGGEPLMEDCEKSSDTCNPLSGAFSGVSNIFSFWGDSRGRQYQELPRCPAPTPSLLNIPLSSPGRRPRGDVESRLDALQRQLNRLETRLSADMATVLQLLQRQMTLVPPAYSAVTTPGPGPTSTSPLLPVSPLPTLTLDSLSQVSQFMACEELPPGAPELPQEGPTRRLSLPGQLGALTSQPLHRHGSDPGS

A short description of assay [12]: P-glycoprotein substrates identified in KB-3-1 adenocarcinoma cell line, qHTS therapeutic library screen (AID 1346986). Further: nearly all actives have a fitted effect of over 60% in size. The procedure, abridged:
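Resistance attributable to P-gp was assessed by comparing AC50 in KB-8-5-11 with parental KB-3-1 and by tariquidar reversal. Cells were exposed 72 h and viability read by CellTiter-Glo.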

The nature of assay [13]: P-glycoprotein substrates identified in KB-8-5-11 adenocarcinoma cell line, qHTS therapeutic library screen (AID 1346987). Further: series mostly up to about 44 µM; on the % scale 0 is the no-effect control and ±100 the full control effect; nearly all actives have a fitted effect of over 65% in size. A digest of the protocol:
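Steps: plate 500 KB-8-5-11 cells/well in DMEM + 10% FCS (colchicine removed); pin compounds in dose-response; incubate 72 h, 37 degree C, 5% CO2; add CellTiter-Glo, 5 min; read luminescence.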

Assay [14] can be described thus: qHTS to identify inhibitors of the type 1 interferon - major histocompatibility complex class I in skeletal muscle: primary screen against the NCATS Mechanism Interrogation Plate v5.0 (MIPE) Libary (AID 1347411).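 Further: plate controls were vehicle for no effect and reference inhibitor for full effect; nearly all actives have a fitted effect of over 65% in size.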 The procedure, abridged: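 Luminescence from HiBiT-tagged endogenous HLA-B*08:01 served as the MHC class I read-out. CRISPR-engineered C25cl48 human myoblasts received 4.0 ng/ml IFN-beta plus compound for 24 hrs, with an 11-point, 1:3 series topping at 46 uM final.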

Assay [15] addresses N-terminal Xaa-Pro-Lys N-methyltransferase 1 (Homo sapiens) (UniProt Q9BV86). The assay can be described thus: Confirmatory qHTS for Inhibitors of N-terminal methyltransferase 1 (NTMT1): MTaseGlo Assay (AID 1645874). Further: potency means the concentration at half of the fitted maximal effect; nearly all actives have a fitted effect of over 65% in size. The procedure, abridged: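 Luminescent MTase-Glo read-out of SAH. 125 nM NTMT1, 100 uM SAM, 1 uM SPKRIA substrate, 30 min RT reaction after 15 min compound preincubation. Normalized to no-enzyme and DMSO controls; Hill fit.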

The nature of assay [16]: Primary qHTS for inhibitors of nuclear receptor binding SET domain protein 2 (NSD2) in an isogenic RCH-ACV NSD2 p.E1099K mutant (9B) (AID 1645876). Further: on the % scale 0 is the no-effect control and ±100 the full control effect; nearly all actives have a fitted effect of over 70% in size.
Assay [17] concerns the target Glutathione peroxidase 1 (Homo sapiens) (UniProt P07203). The assay can be described thus: Primary qHTS Assay for Inhibitors of Recombinant Selenoprotein Glutathione Peroxidase 1 (GPX1) (AID 1845191). Further: nearly all actives have a fitted effect of over 65% in size. The procedure, abridged:
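Recombinant GPX1 (10 nM final) was preincubated with compound for 30 min at room temperature, then reacted with 1 mM GSH, 0.5 mM CHP, 0.5 mM NADPH and 100 nM glutathione reductase; NADPH fluorescence (340/450 nm) was read at 0 and 15 min.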

Assay [18] has as its target Phospholipid hydroperoxide glutathione peroxidase GPX4 (Homo sapiens) (UniProt P36969). The assay is described as follows: Primary qHTS Assay for Inhibitors of Recombinant Selenoprotein Glutathione Peroxidase 4 (GPX4) (AID 1845192). As to conditions: outcome: dose series up to 50 µM unless noted. The procedure, abridged:
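GR-coupled readout: 100 nM GR, 1 mM GSH, 0.5 mM NADPH; NADPH fluorescence (ex 340/em 450 nm) read at t=0 and after 15 min RT. GPX4 200 nM, preincubated 30 min with compound; substrate 0.5 mM CHP.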

The nature of assay [19]: qHTS drug screen for cell cycle checkpoint inhibitors in PARPi-resistant BRCA-mutant ovarian cancer cell lines. (AID 1963452; calls by dose curve). The conditions noted are these: PEO1/OlaR viability, CellTiter-Glo luminescence, 96 h, stronger effect = lower value. The procedure, abridged:
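PEO1, PEO4 and PEO1/OlaR ovarian cancer cells, 600 per well, exposed 96 h at 37C to a dilution series. Viability read by CellTiter-Glo luminescence, normalized to DMSO and empty wells; activity summarized as Z-AUC.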

Molecules are shown by their SMILES. Inconclusive results are not listed. Calls of active or inactive are those of the source. Unless noted, the call rests on the fitted dose curve; in most records, active means well fitted curve in the direction sought with a large enough effect; inconclusive means small, poorly fitted or top-dose-only effect, or another doubt; inactive means no such curve, though single readings can be large; an effect the other way counts as inactive or inconclusive.

Phospholipid hydroperoxide glutathione peroxidase GPX4 (Homo sapiens), sequence (P36969 whole entry, looked up): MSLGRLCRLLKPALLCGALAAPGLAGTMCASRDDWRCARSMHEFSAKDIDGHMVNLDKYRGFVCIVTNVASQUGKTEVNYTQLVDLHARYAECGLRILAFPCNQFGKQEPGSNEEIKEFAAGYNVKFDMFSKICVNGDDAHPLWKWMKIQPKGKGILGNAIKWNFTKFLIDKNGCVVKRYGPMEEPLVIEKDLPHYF
N-terminal Xaa-Pro-Lys N-methyltransferase 1 (Homo sapiens), sequence (Q9BV86 whole entry, looked up): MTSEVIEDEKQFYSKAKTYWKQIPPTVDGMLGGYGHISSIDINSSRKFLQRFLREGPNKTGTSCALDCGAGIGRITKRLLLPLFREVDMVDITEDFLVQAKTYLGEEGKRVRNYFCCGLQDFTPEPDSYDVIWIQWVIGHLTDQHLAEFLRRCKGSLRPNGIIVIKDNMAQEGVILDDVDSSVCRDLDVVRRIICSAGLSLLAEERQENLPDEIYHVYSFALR
Thyrotropin receptor (Homo sapiens), sequence (P16473 whole entry, looked up): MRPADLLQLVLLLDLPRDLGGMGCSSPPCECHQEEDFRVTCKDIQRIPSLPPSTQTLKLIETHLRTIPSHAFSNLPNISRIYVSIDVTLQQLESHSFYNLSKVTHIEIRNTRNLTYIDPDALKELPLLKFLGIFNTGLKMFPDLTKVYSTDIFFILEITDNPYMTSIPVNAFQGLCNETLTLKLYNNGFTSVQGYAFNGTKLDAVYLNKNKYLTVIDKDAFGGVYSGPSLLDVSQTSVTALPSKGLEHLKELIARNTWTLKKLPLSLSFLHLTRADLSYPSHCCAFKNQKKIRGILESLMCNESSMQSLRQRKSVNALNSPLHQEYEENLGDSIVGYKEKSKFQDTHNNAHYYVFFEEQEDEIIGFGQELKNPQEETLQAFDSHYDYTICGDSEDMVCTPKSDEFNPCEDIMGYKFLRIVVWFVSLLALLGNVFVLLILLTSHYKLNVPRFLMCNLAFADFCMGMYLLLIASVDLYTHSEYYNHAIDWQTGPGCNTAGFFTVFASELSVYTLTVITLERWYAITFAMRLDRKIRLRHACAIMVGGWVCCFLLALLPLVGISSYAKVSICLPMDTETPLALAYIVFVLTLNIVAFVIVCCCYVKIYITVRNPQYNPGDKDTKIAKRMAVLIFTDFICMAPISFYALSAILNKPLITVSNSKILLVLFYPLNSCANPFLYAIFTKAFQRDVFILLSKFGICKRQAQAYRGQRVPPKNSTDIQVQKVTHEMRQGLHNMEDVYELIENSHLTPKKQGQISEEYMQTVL
M-phase phosphoprotein 8 (Homo sapiens), sequence (Q99549 whole entry, looked up): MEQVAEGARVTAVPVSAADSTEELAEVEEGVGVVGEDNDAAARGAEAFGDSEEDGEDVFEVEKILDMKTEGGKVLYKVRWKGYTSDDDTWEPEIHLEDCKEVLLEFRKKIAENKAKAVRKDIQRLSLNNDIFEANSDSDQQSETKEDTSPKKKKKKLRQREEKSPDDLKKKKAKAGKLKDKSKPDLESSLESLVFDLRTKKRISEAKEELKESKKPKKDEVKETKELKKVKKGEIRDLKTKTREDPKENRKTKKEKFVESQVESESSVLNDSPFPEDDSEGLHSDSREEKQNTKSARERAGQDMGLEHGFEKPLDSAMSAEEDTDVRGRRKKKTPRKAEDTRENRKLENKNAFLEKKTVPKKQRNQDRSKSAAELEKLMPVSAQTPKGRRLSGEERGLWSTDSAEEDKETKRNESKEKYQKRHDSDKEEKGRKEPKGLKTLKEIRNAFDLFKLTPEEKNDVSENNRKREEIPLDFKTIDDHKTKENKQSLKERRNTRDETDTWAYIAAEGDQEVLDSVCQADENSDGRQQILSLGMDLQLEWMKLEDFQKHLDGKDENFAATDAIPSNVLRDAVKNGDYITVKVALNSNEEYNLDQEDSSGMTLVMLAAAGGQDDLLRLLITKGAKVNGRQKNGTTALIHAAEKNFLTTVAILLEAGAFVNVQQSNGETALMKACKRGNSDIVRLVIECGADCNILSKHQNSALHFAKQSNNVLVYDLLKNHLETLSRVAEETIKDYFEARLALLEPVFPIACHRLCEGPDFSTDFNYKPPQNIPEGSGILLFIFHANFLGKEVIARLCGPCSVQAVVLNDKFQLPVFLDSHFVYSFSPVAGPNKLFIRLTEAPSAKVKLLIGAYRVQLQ

As for `CC(C)=CCC/C(C)=C/CC/C(C)=C/CSc1ccccc1C(=O)O`, the Potency in assay [1] was 11.2 µM (active); in [3], 31.6 µM (active); in assay [4] it was 11.2 µM (active); in assay [5] it was 56.2 µM (active); in [15], 39.8 µM (active); in [18], 16.1 µM (active). The result in assay [2], in [6], in assay [7], in assay [9] and in [10] was inactive. In assay [8], the activation was 1.12% (inactive). Besides, the Potency result in [11], in [12], in assay [13], in assay [14], in assay [16] and in assay [17] was “inactive” each time. The Z-AUC in [19] was 0.993 (inactive); in [19] (measured here: PEO1 parental Z-AUC) it was 0.837; in assay [19] (measured here: PEO4 Z-AUC), 0.897.
